According to PMC4336329 (PLoS ONE, 2015):
Hit rate of the full screen: of about 310,000 compounds, about 14,000 (4.5%) showed an effect of 50% or more. Effects have a minus sign here. Only a selection was taken, and strong results are over-represented in it overall.

The molecules below were run against human ether-à-go-go-related gene (hERG) potassium channel (human, UniProt Q12809) (assay: primary screen, population patch clamp on CHO cells stably expressing hERG; higher = less effect of the substance).
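Also: peak tail current of the secondary pulse compared with the same well before compound.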

Sequence of human ether-à-go-go-related gene (hERG) potassium channel (Q12809 whole entry, looked up): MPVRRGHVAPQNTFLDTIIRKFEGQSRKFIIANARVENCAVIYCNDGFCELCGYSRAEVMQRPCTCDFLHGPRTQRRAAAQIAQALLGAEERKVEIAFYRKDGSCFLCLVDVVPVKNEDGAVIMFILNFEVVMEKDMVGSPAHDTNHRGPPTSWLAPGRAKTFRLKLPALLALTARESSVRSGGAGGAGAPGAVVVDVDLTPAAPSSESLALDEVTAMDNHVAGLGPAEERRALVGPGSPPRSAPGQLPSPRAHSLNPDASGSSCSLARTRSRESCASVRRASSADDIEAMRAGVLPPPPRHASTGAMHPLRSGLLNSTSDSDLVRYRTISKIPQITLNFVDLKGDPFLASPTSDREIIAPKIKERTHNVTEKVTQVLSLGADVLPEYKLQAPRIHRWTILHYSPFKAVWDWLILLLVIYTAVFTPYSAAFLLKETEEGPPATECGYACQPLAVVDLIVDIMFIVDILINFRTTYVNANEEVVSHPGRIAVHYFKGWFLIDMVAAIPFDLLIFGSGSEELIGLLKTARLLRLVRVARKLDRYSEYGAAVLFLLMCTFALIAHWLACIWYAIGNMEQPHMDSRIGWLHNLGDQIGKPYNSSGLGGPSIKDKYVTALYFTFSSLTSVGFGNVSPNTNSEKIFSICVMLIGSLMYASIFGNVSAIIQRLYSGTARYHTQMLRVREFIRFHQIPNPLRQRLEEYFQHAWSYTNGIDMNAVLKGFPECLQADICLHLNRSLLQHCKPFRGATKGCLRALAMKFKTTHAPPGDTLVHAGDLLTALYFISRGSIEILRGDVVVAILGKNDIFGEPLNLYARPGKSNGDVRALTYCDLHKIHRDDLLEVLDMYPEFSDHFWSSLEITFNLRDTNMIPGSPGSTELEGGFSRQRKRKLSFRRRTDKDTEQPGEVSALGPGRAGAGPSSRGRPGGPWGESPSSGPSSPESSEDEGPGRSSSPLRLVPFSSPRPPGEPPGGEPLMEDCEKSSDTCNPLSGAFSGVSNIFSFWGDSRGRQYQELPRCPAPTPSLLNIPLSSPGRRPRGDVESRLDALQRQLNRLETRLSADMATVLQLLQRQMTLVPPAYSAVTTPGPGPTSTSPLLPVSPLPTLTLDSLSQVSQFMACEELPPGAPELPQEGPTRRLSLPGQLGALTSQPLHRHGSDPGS

Point of comparison: `Cc1cc(Nc2cccc(F)c2)n2c(n1)nc1ccccc12`, “hERG current change (%, negative = inhibition) at 10uM” value 3.44%. Against it:
- CN1CCC(NC(=O)NC2CCCCC2)CC1 — higher, 11.9%
- Cc1cc(N2CCN(c3ccccc3)CC2)nc2ccccc12 — lower, 3.04%
- Cc1cc(-c2ccccc2)nc(N2CCN(c3ccccn3)CC2)n1 — lower, 1.11%
- Cc1cc(N2CCN(c3ccccc3)CC2)nc(-c2ccccc2O)n1 — higher, 6.15%
- Cc1cc(NC2CCCCC2)n2c(n1)nc1ccccc12 — lower, -55.1%
- Cc1cc(N2CCN(c3ccccn3)CC2)n2cc(-c3ccccc3)nc2n1 — lower, -72.3%
- Cc1cc(N2CCN(c3ccccc3)CC2)n2c(n1)nc1ccccc12 — lower, -68.7%
- Cc1cc(N2CCN(c3ccccc3)CC2)n2cc(-c3ccccc3)nc2n1 — lower, -75.3%
- c1ccc(-c2csc(N3CCN(c4ccccn4)CC3)n2)cc1 — lower, -1.09%
- Cc1cc(C)c2c(n1)nn1c(N3CCN(c4ccccc4)CC3)cc(C)nc21 — higher, 4.66%
- Cc1cc(N2CCN(c3ccc(F)cc3)CC2)nc(-c2ccccc2)n1 — lower, -13.7%
- Cc1nnc2c(NC3CCCCC3)nc3ccccc3n12 — lower, 1.89%
- CC(C)c1ccc(NC(=O)c2cccc(NC3=NC4CS(=O)(=O)CC4S3)c2)cc1 (stereo not shown) — lower, -11.1%
- CS(=O)(=O)N(CC(=O)Nc1ccc(F)cc1)C1CCCCC1 — higher, 12.6%
- c1ccc(-c2nc(C3CCCCC3)no2)cc1 — lower, -0.00972%
- CCSC1=N/C(=C\c2ccccc2)C(=O)N1c1ccc(OC)cc1 — higher, 6.36%
- O=C(O)c1cccnc1Cl — higher, 10.7%
- O=C(/C=C/c1ccccc1)Nc1sc2c(c1C(=O)O)CCC2 — higher, 5.92%
- Cc1cc(N2CCOCC2)n2nc(-c3cccc(F)c3)cc2n1 — lower, 0.119%
- CC1CN(c2nc3ccccc3cc2-c2ccccc2)CC(C)O1 (stereo not shown) — lower, -1.86%
- CCc1nn2c(N3CCOCC3)cc(C)nc2c1-c1ccc(F)cc1 — lower, 0.767%
- Cc1cc(N2CCCCC2)n2nc(C)c(-c3ccccc3)c2n1 — higher, 13.3%
- CN1CCN(c2cc(-c3ccccc3)nc3cc(-c4ccc(F)cc4)nn23)CC1 — lower, -14.5%
- COc1ccc(-c2cc(-c3ccc(F)cc3)nc(N3CCN(C)CC3)n2)cc1 — lower, -3.88%
- Cc1cc(N2CCN(c3ccccc3Cl)CC2)n2cc(-c3ccccc3)nc2n1 — lower, -53.9%
- Cc1cc(N2CCN(C)CC2)n2cc(-c3ccc(F)cc3)nc2n1 — lower, -87.6%
- Cc1cc(N2CCN(c3nc(-c4ccccc4)cs3)CC2)c2ccccc2n1 — lower, -23.3%
- Cc1cc(N2CC(C)OC(C)C2)n2cc(-c3ccccc3)nc2n1 (stereo not shown) — lower, -61.7%
- Cc1c(C(=O)N2CC(C)OC(C)C2)sc2nc(-c3ccccc3)cn12 (stereo not shown) — lower, -15.2%
- Cc1cc(N2CCOCC2)n2cc(-c3ccc(F)cc3)nc2n1 — lower, -69%
